Source: PubChem (Johns Hopkins Ion Channel Center)
KCNQ2 block = blocks the rat KCNQ2 potassium channel; O88943; CHO-K1 KCNQ2, FluxOR thallium flux, 20 min; hits give low values; B-score at 10 µM; actives 1.1% (n = 310,000); AID 2156;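 active = fluorescence ratio B-score at most minus 3 library SDs, with starting brightness B-score within 2 library SDs, cut at about -5.5 in these data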
Target sequence (O88943 whole entry, looked up): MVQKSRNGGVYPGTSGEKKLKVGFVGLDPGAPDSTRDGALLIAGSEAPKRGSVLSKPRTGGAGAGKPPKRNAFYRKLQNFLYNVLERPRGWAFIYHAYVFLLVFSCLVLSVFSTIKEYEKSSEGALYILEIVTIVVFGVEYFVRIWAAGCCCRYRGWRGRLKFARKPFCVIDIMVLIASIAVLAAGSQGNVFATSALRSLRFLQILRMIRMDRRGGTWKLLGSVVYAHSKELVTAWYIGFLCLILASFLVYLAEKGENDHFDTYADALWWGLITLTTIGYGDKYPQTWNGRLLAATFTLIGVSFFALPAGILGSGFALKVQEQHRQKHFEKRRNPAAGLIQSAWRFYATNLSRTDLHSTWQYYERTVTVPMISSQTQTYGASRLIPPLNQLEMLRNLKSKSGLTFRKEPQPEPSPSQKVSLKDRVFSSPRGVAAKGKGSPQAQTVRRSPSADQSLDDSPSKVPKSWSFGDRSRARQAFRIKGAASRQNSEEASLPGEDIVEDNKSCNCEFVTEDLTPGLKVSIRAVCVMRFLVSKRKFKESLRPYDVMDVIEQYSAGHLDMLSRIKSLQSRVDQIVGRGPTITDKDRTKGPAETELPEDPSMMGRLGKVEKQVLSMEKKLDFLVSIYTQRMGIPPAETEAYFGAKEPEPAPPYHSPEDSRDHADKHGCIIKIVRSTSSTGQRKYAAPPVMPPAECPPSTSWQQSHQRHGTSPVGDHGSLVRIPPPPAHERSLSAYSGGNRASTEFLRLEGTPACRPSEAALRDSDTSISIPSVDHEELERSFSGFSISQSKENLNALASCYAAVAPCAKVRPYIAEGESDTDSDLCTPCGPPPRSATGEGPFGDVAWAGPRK
KCNQ2 pot = potentiators of rat KCNQ2 potassium channel. O88943. actives 0.54% (n = 310,000). CHO-K1 KCNQ2, FluxOR thallium flux fluorescence; hits give high values. B-score at 10 µM;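 active = fluorescence ratio B-score at least 3 SD of library B-scores, with initial fluorescence B-score within 3 of them, cut at about 5.3 in these data; same plate scores as AID 2156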;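 note: B-score of peak minus minimum over baseline fluorescence ratio after K+ and Tl+ stimulus; positive B-score means potentiation of KCNQ2 with more thallium influx and brighter signal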
Kir21 conf inh = confirmation of mouse Kir2.1 potassium channel inhibitors. Kir2.1-expressing cells, FluxOR thallium flux fluorescence; hits give low values. actives 41% (n = 2,300). Tl flux remaining, % of negative control (hits give low values), % at 10 µM. shares compounds with KCNQ2 pot;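 active = Primary-screen hit whose thallium flux fell at least 3 control SD below untreated wells in both duplicates, with normal baseline fluorescence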;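 note: 0% = blank wells without stimulus and 100% = stimulated no-compound controls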
HEK293 ctr = parental HEK293 activity in Kir2.1 inhibitor counter-screen. shares compounds with KCNQ2 pot. parental HEK293 cells, FluxOR thallium flux fluorescence; 0% = unstimulated blank wells. FluxOR signal as % of negative control (100 = no effect), % at 10 µM. actives 19% (n = 2,300);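 active = dye signal at least 3 control SD above or below untreated wells in both duplicates, raw fluorescence within 3, either direction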;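 note: percent is based on the flux ratio of peak minus minimum fluorescence over baseline F0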
CHO-K1 Tl ctr = parental CHO-K1 activity in KCNQ2 potentiator counter-screen; actives 43% (n = 1,200); AID 2282; parental CHO-K1 cells, FluxOR thallium flux fluorescence; zero = vehicle mean+3SD, 100% = vehicle-minus-blank window; shares compounds with KCNQ2 pot; activity increase over 3SD of controls, % at 10 µM;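 active = signal rise of at least 3 SD above the untreated control mean, in both duplicate wells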;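 note: counter screen of KCNQ2 potentiator hits so any rise reflects channel-independent effects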
KCNQ1 sel pot = human KCNQ1 counter-target activity of KCNQ2 potentiators; shares compounds with KCNQ2 pot; CHO KCNQ1 stable, FluxOR thallium flux fluorescence; beyond 3SD, as % of vehicle-control signal; activation over 3SD threshold, % at 10 µM; actives 28% (n = 1,200); AID 2283;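 active = fluorescence ratio rise of at least 3 SD of vehicle wells above their mean, in both replicate wells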;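 note: 0% = vehicle mean plus 3 SD and 100% = vehicle minus unstimulated blank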
KCNQ2 pot confirm = confirmation of rat KCNQ2 potassium channel potentiators; AID 2287; CHO-KCNQ2 cells, FluxOR thallium flux fluorescence; shares compounds with KCNQ2 pot; potentiation, less the hit threshold, % at 10 µM; actives 68% (n = 1,200);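 active = fluorescence ratio rising 3 SD or more over the vehicle control mean in both replicates, plus primary screen hit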;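 note: peak minus minimum thallium fluorescence divided by baseline after K/Tl stimulus; 0% = vehicle mean plus 3 SD and 100% = vehicle minus unstimulated blank difference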
Kir21 spec = tests whether KCNQ2 potentiators also affect mouse Kir2.1 | shares compounds with KCNQ2 pot | AID 2345 | actives 2% (n = 1,200) | HEK293 Kir2.1, FluxOR thallium flux fluorescence | activity over 3SD threshold, % at 10 µM;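 active = fluorescence ratio rise of at least 3 SD above the vehicle-control mean, seen in both replicates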;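 note: 0% = vehicle mean plus 3 SD and 100% = vehicle minus no-stimulus blank window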
KCNQ2 W236L MoA = potentiates the retigabine-insensitive rat KCNQ2 W236L mutant channel | actives 10% (n = 940) | AID 2558 | shares compounds with KCNQ2 pot | current increase over 3SD of negative controls (%), hits give high values, % at 25 µM | CHO KCNQ2-W236L, automated patch clamp current;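 active = current increase at least 3 SD of the untreated controls above them in both duplicate recordings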
* marks the source's active call; other numbers are inactive results; i = inactive; nt = not tested or not shown. This is a sample that favours compounds with a hit; in the whole collection about 1.6% have one here.

SMILES	KCNQ2 block	KCNQ2 pot	Kir21 conf inh	HEK293 ctr	others
O=C(Nc1ccc(S(=O)(=O)NC2=NCCCCC2)cc1)c1ccc(Cl)cc1Cl	i	2.8	nt	nt
COc1ccc(CCNC(=S)Nc2cccc3ccccc23)cc1	i	nt	nt	nt
CC(C)OC(=O)c1cc2c(ccn2C)n1CC(=O)N1CCC(Cc2ccccc2)CC1	i	9.9*	i	i	CHO-K1 Tl ctr=40*;KCNQ1 sel pot=70*;KCNQ2 pot confirm=7.1*;Kir21 spec=-20;KCNQ2 W236L MoA=i
COc1ccc(Cc2nnc(SCC(=O)Nc3cc(Cl)ccc3C)[nH]c2=O)cc1	i	0.88	nt	nt
CCOc1cnn(-c2cc(Oc3ccc(C)cc3)ncn2)c(=O)c1Cl	i	0.83	nt	nt
O=C(CSc1ccccc1)N/N=C/c1ccccc1O	i	6*	i	i	CHO-K1 Tl ctr=-11;KCNQ1 sel pot=-14;KCNQ2 pot confirm=25*;Kir21 spec=-30;KCNQ2 W236L MoA=i
COC(=O)c1sc(NC(=O)c2ccco2)nc1C	i	0.18	nt	nt
Cc1ccccc1CSCC(=O)Nc1ccccc1F	i	nt	nt	nt
Cc1[nH]n(-c2ccccc2)c(=O)c1N=Nc1nccs1	i	15*	i	550%*	CHO-K1 Tl ctr=-6;KCNQ1 sel pot=16*;KCNQ2 pot confirm=91*;Kir21 spec=18*;KCNQ2 W236L MoA=i
CCCNC(=O)c1ccccc1NC(=O)Cc1ccc(OC)c(S(=O)(=O)N2CCOCC2)c1	i	nt	nt	nt
CCSc1nc(C2CC2)cc(-c2cccs2)c1C#N	i	nt	nt	nt
CC(=O)Nc1ccccc1OCC(=O)NCCC1=CCCCC1	i	1.3	nt	nt
O=C(NCc1ccc(Cl)cc1)c1ccc2nc[nH]c2c1	i	0.12	nt	nt
CC1CCCC(n2c(=S)[nH]c3ccccc3c2=O)C1C (centres undefined)	i	11*	i	i	CHO-K1 Tl ctr=-15;KCNQ1 sel pot=-19;KCNQ2 pot confirm=6.8*;Kir21 spec=-27;KCNQ2 W236L MoA=i
CN(C)CC/C=C1/c2ccc(F)cc2Sc2ccc(Cl)cc21	-5.8*	-5.8	i	i
Cc1ccc(OCC(=O)NC2CCCCCC2)cc1C	i	6.5*	i	i	CHO-K1 Tl ctr=-3;KCNQ1 sel pot=-16;KCNQ2 pot confirm=2.0*;Kir21 spec=-42;KCNQ2 W236L MoA=i
COc1ccc(-c2nc3ccc(C)cn3c2NCc2ccc3c(c2)OCO3)cc1	i	0.61	nt	nt
Cc1[nH]n(-c2ccccc2)c(=O)c1C(c1ccccc1[N+](=O)[O-])C(C#N)C#N (centres undefined)	i	nt	nt	nt
CC(C)C(=O)Nc1cccc(C(=O)Nc2nnc(C(C)C)s2)c1	i	0.06	nt	nt
Nc1nc2nccc(-c3cccnc3)n2n1	i	0.52	nt	nt
NNC(=O)CN1C(=O)Nc2ccc(Cl)cc2C1c1ccccc1 (centres undefined)	i	2.3	nt	nt
Cc1nc2ccccc2c(=O)n1NC(=O)c1ccc(Cl)cc1	i	1.8	nt	nt
Cc1ccc(O)c(C(CC(=O)NC(C)C)c2ccccc2)c1 (centres undefined)	i	0.44	nt	nt
O=C(NCc1ccccc1Br)C1CCCO1 (centres undefined)	i	0.01	nt	nt
COc1cccc(NC(=O)c2cccc(C(=O)Nc3cccc(OC)c3)c2)c1	i	0.78	nt	nt
SMILES	KCNQ2 block	KCNQ2 pot	Kir21 conf inh	HEK293 ctr	others
NC(N)=N/N=C/c1ccccc1	i	nt	nt	nt
CCCn1c(=N)n(CC(O)c2ccc(C)cc2)c2ccccc21 (centres undefined)	i	0.93	60%*	i
CCc1nc(SCC(=O)NCCc2ccccc2)c2c(=O)n(C)c(=O)n(C)c2n1	i	0.86	nt	nt
CCNC(=S)/N=C(/Nc1ccccc1)Nc1nc(C)cc(C)n1	i	0.68	i	i
N=C1S/C(=C\c2ccco2)C(=O)N1c1ccc2c(c1)OCO2	i	nt	nt	nt
CS(=O)(=O)c1ccc(Cl)c(NC(=O)CN2C(=O)C3CCCCC3C2=O)c1 (centres undefined)	i	nt	nt	nt
CC1=NN(C(=O)c2ccc(Cl)cc2)C(O)(c2ccccc2)C1 (centres undefined)	i	20*	i	i	CHO-K1 Tl ctr=-14;KCNQ1 sel pot=-7;KCNQ2 pot confirm=-2;Kir21 spec=-40;KCNQ2 W236L MoA=i
CCCCOCCCNC(=O)c1ccc2c(c1)OCO2	i	6.5*	i	i	CHO-K1 Tl ctr=1.4*;KCNQ1 sel pot=-14;KCNQ2 pot confirm=-26;Kir21 spec=-38
CCOC(=O)CN1C(=O)NC(C)(c2ccc(OC(F)F)cc2)C1=O (centres undefined)	i	nt	nt	nt
COc1ccc(CCNCC(O)COc2cccc(Br)c2)cc1 (centres undefined)	i	0.09	25%*	i
CCOC(=O)c1c(N)sc(-c2ccccc2)c1C	i	nt	nt	nt
O=C(Cc1ccc(Cl)cc1)Nc1ccc(CN2CCCCC2)cc1	i	2.3	nt	nt
O=C(CCCN1C(=O)/C(=C\c2cccs2)SC1=S)NNC(=O)c1cccnc1	i	0.01	nt	nt
CCOC(=O)C1=C(C)N(C)C(=O)NC1c1c(O)ccc2ccccc12 (centres undefined)	i	1.2	nt	nt
COc1ccc(CCNC(=O)CSc2nnc(CNC(=O)c3cc(OC)c(OC)c(OC)c3)o2)cc1OC	i	0.36	nt	nt
CNC(=O)c1ncnnc1N(C)C(=O)NCc1ccccc1	i	9.8*	i	i	CHO-K1 Tl ctr=0.9*;KCNQ1 sel pot=-21;KCNQ2 pot confirm=-13;Kir21 spec=-40
CCOC(=O)NC(=S)Nc1ccc(C(C)(C)C)cc1	i	10*	i	i	CHO-K1 Tl ctr=-11;KCNQ1 sel pot=-13;KCNQ2 pot confirm=26*;Kir21 spec=-37;KCNQ2 W236L MoA=i
COc1ccc2nc(SCC(=O)Nc3ccc(S(=O)(=O)N4CCCC4)cc3)c(C#N)cc2c1	i	0.76	nt	nt
CC(=O)N1CSCC1C(=O)NNS(=O)(=O)c1ccccc1 (centres undefined)	i	nt	nt	nt
O=C(Nc1ncc2c(n1)-c1ccccc1CC2)c1ccccc1	i	8.5*	i	73%*	CHO-K1 Tl ctr=-6;KCNQ1 sel pot=73*;KCNQ2 pot confirm=17*;Kir21 spec=-50;KCNQ2 W236L MoA=i
CCOc1cc(/C=C2/C(=N)N3OC(C)=CC3=NC2=O)ccc1OCCOc1ccccc1	i	nt	nt	nt
Cc1ccc2c(c1)c1c(n2CC(O)CNC2CCCCC2)CCCC1 (centres undefined)	i	nt	51%*	i
Cc1ccc(S(=O)(=O)n2[nH]c(=O)cc2N)cc1	i	0.81	nt	nt
